Measured values from the supplement of paper PMC12350171.
Structures can show the parent of a compound that is named as a salt. A number with no mark means an inactive call.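 How the source made its calls: active = normalised median growth AUC below 0.1 of DMSO control; inactive = AUC 0.1 or higher.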

Key:
Test in all cases: growth AUC normalised to DMSO control (median) (fraction of control); higher = less growth inhibition, active = hit call of the paper
Details in all cases: 20 µM
P. vulgatus RND KO = system: P. vulgatus RND KO
How it was run: (§1)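 In 96-well plates of mGAM seeded at OD578 0.01, strains that had been passaged twice overnight without oxygen were exposed to approved-drug library compounds at 20 μM with 1% DMSO. Hourly OD578 readings were taken for 24 h in an anaerobic incubator. The trapezoidal-rule area under the curve, with curves truncated at entry into stationary phase, was expressed relative to same-plate vehicle wells as the median of three biological replicates.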

P. vulgatus WT = system: P. vulgatus WT
How it was run: as §1

[1] = system: S. enterica typhimurium WT
How it was run: as §1

[2] = system: S. enterica typhimurium tolC KO
How it was run: as §1
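Further: active when median AUC fell below 0.1.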

SMILES	growth AUC normalised to DMSO control (P. vulgatus RND KO)	growth AUC normalised to DMSO control (P. vulgatus WT)	growth AUC normalised to DMSO control [1]	growth AUC normalised to DMSO control [2]
OC[C@H]1O[C@@H](c2ccc(Cl)c(Cc3ccc(O[C@H]4CCOC4)cc3)c2)[C@H](O)[C@@H](O)[C@@H]1O [Empagliflozin]	1.02	1.04	1.01	0.992
O=[N+]([O-])c1ccc(O)c2ncccc12 [Nitroxoline]	0.0544 (active)	0.0282 (active)	0.237	0.169
COc1nc(N)nc2c1ncn2[C@@H]1O[C@H](CO)[C@@H](O)[C@@H]1O [Nelarabine]	0.98	0.981	0.997	0.981
CN(C)CCc1c[nH]c2ccc(C[C@H]3COC(=O)N3)cc12 [Zolmitriptan]	0.971	0.964	1	1
CC(C)(C)c1ccc(C(=O)CCCN2CCC(OC(c3ccccc3)c3ccccc3)CC2)cc1 [Ebastine]	0.999	1.01	1.01	0.97
CN1CCN(c2c(F)cc3c(=O)c(C(=O)O)cn4c3c2OCN4C)CC1 [Marbofloxacin]	0.0125 (active)	0.0111 (active)	0.00445 (active)	0.00216 (active)
CCCCC1=NC2(CCCC2)C(=O)N1Cc1ccc(-c2ccccc2-c2nnn[nH]2)cc1 [Irbesartan]	0.985	1	1.01	0.987
O=C1OC(CN2CCOCC2)CN1/N=C/c1ccc([N+](=O)[O-])o1 (stereo not given) [Furaltadone hydrochloride]	0.0255 (active)	0.0192 (active)	0.878	0.856
CCOC(=O)c1c(N)sc2c1CCN(Cc1ccccc1)C2 [Tinoridine hydrochloride]	0.91	0.852	0.989	0.969
CCC(=O)c1ccc(O)cc1 [Paroxypropione]	1	0.985	0.994	1
CCOC(=O)C(C)(N)Cc1cc(I)c(Oc2cc(I)c(O)c(I)c2)c(I)c1 (stereo not given) [Etiroxate hydrochloride]	0.415	0.571	1.01	1
O=C(O)c1ccccc1Nc1cc(Cl)ccc1C(=O)O [Lobenzarit disodium]	0.992	1.02	1.02	0.959
CC(C)c1ccc2oc3nc(N)c(C(=O)O)cc3c(=O)c2c1 [Amlexanox]	1.02	1.01	0.996	0.971
Nc1ccc(S(=O)(=O)Nc2cnc3ccccc3n2)cc1 [Sulfaquinoxaline sodium salt]	1.01	1.04	0.985	1
Cc1nc2n(c(=O)c1CCN1CCC(c3noc4cc(F)ccc34)CC1)CCCC2O (stereo not given) [Paliperidone]	0.976	0.958	0.997	0.985
CCCCCCOc1ccccc1C(N)=O [Exalamide]	1.01	1.04	1	0.917
CC1(C)S[C@@H]2[C@H](NC(=O)C(c3ccccc3)S(=O)(=O)O)C(=O)N2[C@H]1C(=O)O (stereo not given in full) [Sulbenicillin sodium salt]	0.00728 (active)	0.00538 (active)	0.116	0.00823 (active)
Nc1ccc(S(=O)(=O)Nc2ccc(Cl)nn2)cc1 [Sulfachloropyridazine]	1.03	1.02	0.965	0.963
CO[C@@H]1[C@@H](O[C@@H]2O[C@H](C)[C@@H](O[C@H]3C[C@@](C)(O)[C@@H](O)[C@H](C)O3)[C@H](N(C)C)[C@H]2O)[C@@H](CC=O)C[C@@H](C)[C@@H](O[C@H]2CC[C@H](N(C)C)[C@@H](C)O2)/C=C/C=C/C[C@@H](C)OC(=O)C[C@H]1OC(C)=O [Acetyl spiramycin]	0.0119 (active)	0.00707 (active)	0.991	0.65
CC(C)Cc1ccc(C(C)C(=O)OCc2ccccn2)cc1 (stereo not given) [Ibuprofen Piconol]	1	1.05	0.999	0.875
CC(=O)OC[C@H]1O[C@@H](n2ncc(=O)[nH]c2=O)[C@H](OC(C)=O)[C@@H]1OC(C)=O [Azaribine]	0.972	0.956	1	1
C=C1[C@H](CO)[C@@H](O)C[C@@H]1n1cnc2c(=O)[nH]c(N)nc21 [Entecavir]	1	0.996	0.999	0.987
O=C1c2c(O)ccc(O)c2C(=O)c2c(NCCNCCO)ccc(NCCNCCO)c21 [Mitoxantrone dihydrochloride]	1.11	1.04	1	0.999

SMILES	growth AUC normalised to DMSO control (P. vulgatus RND KO)	growth AUC normalised to DMSO control (P. vulgatus WT)	growth AUC normalised to DMSO control [1]	growth AUC normalised to DMSO control [2]
CSc1nc2cc(Cl)c(Oc3cccc(Cl)c3Cl)cc2[nH]1 [Triclabendazole]	0.0625 (active)	0.129	0.991	0.0431 (active)
OCC(CO)N[C@H]1C[C@](O)(CO)[C@@H](O)[C@H](O)[C@H]1O [Voglibose]	1.04	1.02	0.977	1.02
CC(=O)Nc1ccccc1 [Acetanilide]	0.993	1	0.997	1.01
O=C(Cn1cnnn1)N[C@@H]1C(=O)N2C(C(=O)O)=C(CSc3nncs3)CS[C@H]12 [Ceftezole]	0.00781 (active)	0.00376 (active)	0.0119 (active)	0.00306 (active)
Cc1c(O)cccc1C(=O)N[C@@H](CSc1ccccc1)[C@H](O)CN1C[C@H]2CCCC[C@H]2C[C@H]1C(=O)NC(C)(C)C [Nelfinavir mesylate]	0.912	0.954	1	0.962
CCc1oc2ccccc2c1C(=O)c1ccc(O)cc1 [Benzarone]	0.881	0.794	1	0.858
CCC(=O)c1c(O)cc(O)cc1O [Flopropione]	0.985	0.986	0.999	0.994
CCOc1ccc2nc(S(N)(=O)=O)sc2c1 [Ethoxzolamide]	0.965	1	0.997	0.998
CC1=C(C(=O)O)N2C(=O)[C@@H](NC(=O)[C@H](N)c3ccccc3)[C@H]2SC1 [Cephalexin monohydrate]	1.04	1.04	0.999	0.968
CCCc1c2oc(C(=O)O)cc(=O)c2cc2c(=O)cc(C(=O)O)n(CC)c12 [Nedocromil sodium]	1.02	1.03	0.992	0.995
CC#CCn1c(N2CCC[C@@H](N)C2)nc2c1c(=O)n(Cc1nc(C)c3ccccc3n1)c(=O)n2C [Linagliptin]	0.987	1.02	1	0.98
Cc1ccc(=O)n(-c2ccccc2)c1 [Pirfenidone]	0.932	0.875	1	1
CC(C)=CCOc1ccc(/C=C/C(=O)c2ccc(OCC=C(C)C)cc2OCC(=O)O)cc1 [Sofalcone]	0.914	0.993	1	0.902
Cc1c(O)c(=O)ccn1C [Deferiprone]	0.978	0.993	1	1
CC(C)OC(=O)C(C(=O)OC(C)C)=C1SC=CS1 [Malotilate]	0.988	0.977	1	0.899
O=C1OC(c2ccc(O)cc2)(c2ccc(O)cc2)c2ccccc21 [Phenolphthalein]	0.979	0.994	1.02	0.524
CCOc1ccc2nc3cc(N)ccc3c(N)c2c1 [Ethacridine lactate]	0.999	0.961	0.991	0.977
O=C(O)CCNC(=O)c1ccccc1 [Betamipron]	1	1.04	0.998	0.807
CN1CCN(C2Cc3ccccc3Sc3ccc(Cl)cc32)CC1 (stereo not given) [Octoclothepin maleate salt]	1.05	1.05	0.981	0.929
CC(=O)Nc1ccc(C(=O)O)cc1 [Acedoben]	0.997	1.01	1	0.997
Nc1c2ccccc2nc2ccccc12 [Aminacrine]	1.07	1.02	0.902	0.903
Cn1c(NCCN(CCO)CCCc2ccc([N+](=O)[O-])cc2)cc(=O)n(C)c1=O [Nifekalant]	1.06	1.03	1.02	1
